SENP6 block: SENP6 protease inhibitors, primary screen, biochemical, luminescence, uHTS. Sentrin-specific protease 6 (Homo sapiens), Q9GZR1. Recombinant SENP6 catalytic domain, aminoluciferin luminescence. inhibition, % at 10 µM. actives 1.8% (n = 330,000). AID 2599, 2010;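 active means inhibition above about 50% at the single tested dose, limit read from the data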;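 further: plate controls were DMSO wells with enzyme for no effect and DMSO wells lacking enzyme for full effect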
SENP8 block-1: SENP8 protease inhibitors, primary screen, biochemical, luminescence. Sentrin-specific protease 8 (Homo sapiens), Q96LD8. purified SENP8, Z-RLRGG-aminoluciferin cleavage. inhibition, % at 10 µM. actives 1.2% (n = 330,000). AID 2540, 2010; in the data active means inhibition above about 50%
SENP8 block-2: human SENP8 protease inhibitors, primary screen, biochemical, fluorescence, Nedd8 protein substrate, uHTS; Sentrin-specific protease 8 (Homo sapiens), Q96LD8; recombinant SENP8; inhibition, % at 20 µM; actives 0.64% (n = 360,000); AID 602440, 2012; in the data active means inhibition mostly above about 40%, no sharp cut-off; inactive means mostly below about 27%
SENP7 inh: SENP7 protease inhibitors, primary screen, biochemical, luminescence, uHTS | actives 1.5% (n = 330,000) | recombinant SENP7, Z-RLRGG-aminoluciferin luminescence, 40 min | inhibition, % at 5 µM;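 active means inhibition above about 50% at the single test dose, limit read from the data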;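 further: plate controls were DMSO with enzyme for no effect and no enzyme buffer wells for full effect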
Target sequence (Q9BQF6 706-1050 limits assumed): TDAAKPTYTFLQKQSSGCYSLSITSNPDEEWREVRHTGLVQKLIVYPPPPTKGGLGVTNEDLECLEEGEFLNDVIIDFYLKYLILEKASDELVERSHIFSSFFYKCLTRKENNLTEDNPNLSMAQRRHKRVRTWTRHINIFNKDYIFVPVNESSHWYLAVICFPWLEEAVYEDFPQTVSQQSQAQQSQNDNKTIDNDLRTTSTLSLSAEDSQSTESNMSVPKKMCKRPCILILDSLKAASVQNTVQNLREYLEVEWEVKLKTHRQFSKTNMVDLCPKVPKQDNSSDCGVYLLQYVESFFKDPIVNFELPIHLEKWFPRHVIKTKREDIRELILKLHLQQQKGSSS
EBI2 block: EBI2 receptor antagonists, beta-arrestin recruitment, primary screen, cell-based, luminescence, 7a,25-OHC stimulation, uHTS; G-protein coupled receptor 183 (Homo sapiens), P32249; 7a,25-OHC stimulated; inhibition, % at 5 µM; actives 0.81% (n = 360,000); AID 651636, 2012; in the data active means inhibition above about 38%;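 further: enzyme fragment complementation signal reports receptor beta-arrestin coupling in cells; 0% = agonist plus DMSO wells and 100% = wells without agonist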
AHR activator: AHR activators, primary screen, cell-based, luminescence, luciferase reporter, human. AHR-responsive luciferase reporter cells. activation, % at 5 µM. actives 2.5% (n = 320,000); in the data active means activation above about 47%;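 further: 0% = vehicle wells and 100% = reference agonist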
The depositor's hits bear a star; . = not tested or not shown. This is a sample that favours compounds with a hit; in the whole collection about 5% have one here.

SMILES	SENP6 block	SENP8 block-1	SENP8 block-2	SENP7 inh	EBI2 block	AHR activator
C/C(=N\NC(=O)c1c(C)nc2ccccn12)c1cccc([N+](=O)[O-])c1	-6	0	12	1	-4	12
CC1CCCCN1CCCNC(=O)CN1C(=O)c2cccnc2Oc2ccc(Cl)cc21 (stereo unspecified)	2	-1	7	0	-5	0
Cn1/c(=N/NC(=O)c2ccccc2F)sc2ccccc21	-13	-4	6	0	-1	70*
CCNc1nc(NC(C)C)nc(SCCOc2ccc(C)cc2)n1	2	0	14	2	9	47*
Cc1ccc(CNC(=O)CCC2CCCN(Cc3cc4ccccc4o3)C2)o1 (stereo unspecified)	-8	3	0	5	6	4
CC(=O)c1cccc(NC(=O)c2oc(C)nc2C)c1	-13	-4	18	-3	-2	8
O=C(NCc1cccc(C(F)(F)F)c1)c1[nH]c(C(F)(F)F)nc1-c1ccccc1	.	.	22	.	-8	.
Cc1ccc(NCC(=O)N=Nc2c(O)[nH]c3ccc([N+](=O)[O-])cc23)cc1	12	-4	.	21	.	125*
O=C(NCCc1ccccc1)Nc1ccc2c(c1)OCO2	11	-8	15	9	-7	71*
Cc1oc2c(c1C(=O)NCc1cccnc1)C(=O)c1ccccc1C2=O	84*	49	.	74*	.	-15
N=C1CCC(=N)c2c1c(O)c1ccccc1c2O	63*	39	89*	24	3	30
Nc1sc(-c2ccccc2)cc1C(=O)NCCc1c[nH]c2ccccc12	.	.	-104	.	8	.
Cc1ccc(NC(=O)O/N=C/c2ccc(F)cc2)cc1	6	2	9	2	3	5
CN(C)c1ccc(CN2CCC(C(=O)NC(c3ccc(Cl)cc3)c3cnccn3)CC2)cc1 (stereo unspecified)	.	.	15	.	-7	.
COc1ccc(CC(=O)N/N=C(\C)CC(=O)Nc2ccc(N(C)C)cc2)cc1OC	-6	-6	9	-11	-7	4
Cc1nnc(N/N=C/c2ccccc2O)n1N	1	-7	32	6	-15	48*
Cc1ccccc1CNC(=O)c1ccc2sc([C@H]3C[C@H](O)[C@@H](CO)O3)nc2c1	.	.	15	.	-6	.
CCC1C(=O)n2nc(-c3ccccc3)cc2N=C1C (stereo unspecified)	-17	-5	-64	0	-12	51*
Cc1[nH]n(-c2ccccc2)c(=O)c1C(C[N+](=O)[O-])c1ccccc1Cl (stereo unspecified)	19	0	64*	47	-8	68*
CCOC(=O)N1CCN(C(=O)c2cccn3c(=O)c4cc(Br)ccc4nc23)CC1	-3	-1	-412	6	-2	58*
COc1cc(NS(=O)(=O)c2ccc(Nc3nc(-c4cccc([N+](=O)[O-])c4)cs3)cc2)nc(OC)n1	-9	4	9	3	-15	-1
Cc1csc(NC(=O)CSCC(=O)Nc2ccccc2)n1	4	-13	24	-19	-10	2
CC1=NN(c2ccccc2)C(=O)/C1=C\C=C1/N(C)c2ccccc2C1(C)C	12	0	47*	5	24	42
C#CCn1cc(C=C2C(=O)c3ccccc3C2=O)c2ccccc21	.	.	38*	.	1	.
O=S(=O)(N/N=C\C=C\c1ccccc1)c1ccc(Cl)cc1	6	3	13	-1	-5	0
SMILES	SENP6 block	SENP8 block-1	SENP8 block-2	SENP7 inh	EBI2 block	AHR activator
O=C(O)CN1C(=O)/C(=C\c2ccccc2OCc2ccc(Cl)cc2)SC1=S	-19	4	10	-1	-5	59*
O=[N+]([O-])c1cccc(-c2nc(-c3ccncc3)no2)c1	6	-15	24	9	-5	29
CC(=O)N(CCc1ccccc1C)Cc1cc2cc3c(cc2[nH]c1=O)OCO3	-15	1	-390	3	-12	61*
Cc1ccc(S(=O)(=O)N(C)c2ccc(OCC(=O)Nc3nc4c(ccc5ccccc54)s3)cc2)cc1	8	2	-12	7	3	47*
Cc1ccc(N2C(=O)/C(=C\c3ccco3)SC2=S)cc1	-4	1	48*	13	0	7
Cc1cccc(NC(=S)NC2CCSc3ccccc32)c1 (stereo unspecified)	-2	9	1	5	7	3

Screening data from PubChem BioAssay.
